# Compound activity from PubChem.
# This is a sample that favours compounds with a hit; in the whole collection about 12% have one here.
# Shiga inhibitor: A qHTS for Small Molecule Inhibitors of Shiga Toxin; Vero cells, Shiga toxin protein synthesis inhibition reporter; inhibition, % at 38.7 µM; 290,000 tested, 9.2% active; in the data active = inhibition mostly above about 28%, no sharp cut-off; inactive = mostly below about 43%; note: 0% is about no effect
# Lassa entry inh: qHTS for Inhibitors of binding or entry into cells for Lassa Virus; Potency, µM (doses to about 37.9 µM), for inactives: top-dose activity change, negative = inhibition, most hits filed as inhibitors; 300,000 tested, 1.2% active; Lassa virus pseudotype entry inhibition, cell reporter; calls by dose curve; tested in HEK293 cells; note: potency is the fitted concentration of half-maximal effect; % is set by controls: 0 for no effect and ±100 for the full control effect; nearly all actives have a fitted effect of over 50% in size
# Marburg entry inh: qHTS for inhibitors of binding or entry into cells for Marburg Virus | Marburg virus pseudotyped entry inhibition, cell reporter | AID 540276, 2011 | Potency, µM (highest dose often 37.8 µM), for inactives: at the highest dose activity change, negative = inhibition, actives largely listed as inhibitors | 300,000 tested, 1.8% active; calls by dose curve; tested in HEK293 cells; note: potency is the fitted concentration of half-maximal effect; % is set by controls: 0 for no effect and ±100 for the full control effect
# Cycloheximide cs: Cycloheximide Counterscreen for Small Molecule Inhibitors of Shiga Toxin; cell reporter, cycloheximide protein synthesis inhibition counterscreen; max response, %; 300,000 tested, 12% active; in the data active = max response mostly above about 13%, no sharp cut-off; inactive = mostly below about 14%; note: read at 38.3 µM for the half of the compounds with a filed dose; 0% is about no effect
# Active calls of the source: *; u = inconclusive; x = no result shown; [ ] = another dose, or the depositor's remark.
SMILES,Shiga inhibitor,Lassa entry inh,Marburg entry inh,Cycloheximide cs
NC(=O)N/N=C/c1cn(-c2ccccc2)nc1-c1ccccc1,60*,2%,16%[46.1 µM],31*
Cc1ccnc(N/C=C/C(=O)c2ccc(Br)cc2)c1,110*,u,u,49*
CN1C(=O)S/C(=C/c2ccc(OCc3cccc(C(=O)O)c3)cc2)C1=O,37*,-2%,u,35*
CNc1nc2c(-c3ccc(Cl)cc3)nnn2c2ccccc12,17,x,5%,15
O=C1/C(=C/c2cccs2)CCC/C1=C\c1cccs1,108*,u,u,39*
CCN(CC)C(=O)c1c(-c2ccccc2)c(-c2ccccc2)nn(CC)c1=O,x,9%[46.1 µM],u,x
N#Cc1nc(COc2ccc(-c3ccccc3)cc2)oc1NCCCN1CCOCC1,27,u,u,13
Cc1csc(=O)n1CC(=O)OCC(=O)Nc1cc(Cl)ccc1[N+](=O)[O-],-2,3%,38%,0
CCCCn1nc2cc(C(=O)NCCc3cccs3)ccc2c1OCC,38,x,x,11
O=C1CCCc2nc(N3CCN(C(=O)c4ccco4)CC3)ncc21,25*,14%[46.1 µM],u,20*
CCCc1c(OCC(O)COc2ccc3c(=O)cc(C(=O)O)oc3c2CCC)ccc(C(C)=O)c1O (centres undefined),8,x,x,-8
COc1ccc(-c2cnnn2-c2ccc(NC(=O)c3ccc(S(=O)(=O)N4CCCCC4)cc3)cc2)cc1,-2,7.1µM*,-5%,-1
CC(=O)c1cccc(NS(=O)(=O)c2ccc(N/C=C/C(=O)c3ccc(F)cc3)cc2)c1,110*,u,-61%,46*
COc1ccc(C(=O)NC(=S)Nc2cccc3ncccc23)cc1[N+](=O)[O-],-4,x,x,-2
CCn1c(SCc2ccccc2Cl)nc(=O)c2c(C(=O)OC)cc(C3CC3)nc21,x,-29%[46.1 µM],x,x
COc1ccc(/C=C2\SC(=S)N(CC3CCCO3)C2=O)cc1 (centres undefined),13,5%,10%,20*
CCOC(=O)C(C)Sc1ncc(-c2ccc(Cl)cc2)cn1 (centres undefined),-11,6%,1%,13*
Cc1csc(SCC(=O)Nc2nc3ccccc3s2)n1,65*,0%,8%,32*
Cc1ccc(C(=O)NCCC(=O)N2CCCC2)cc1,41*,x,x,37*
Cc1ccc(Cl)cc1N1CCN(S(=O)(=O)c2ccc3c(c2)CCN3C(=O)C2CCC2)CC1,x,0%[46.1 µM],-1%[46.1 µM],x
CCC(C)N(C)C1CCN(C(=S)Nc2cccc(SC)c2)CC1 (centres undefined),4,-28%,u,-2
Cc1nc(NC(=O)c2ccc(F)cc2)nc2cc3c(cc12)OCO3,27,-8%,12%,18
Cc1cccc2c(CC(=O)Nc3ccccc3)noc12,-36,u,2%,12
Fc1cccc(CN2CCN(Cc3nc(CCc4ccccc4)no3)CC2)c1,-5,x,x,-2
CCOC(=O)C(=O)N/N=C(/c1ccccc1)c1ccc(OC)cc1,29,-1%,-13%[46.1 µM],7
SMILES,Shiga inhibitor,Lassa entry inh,Marburg entry inh,Cycloheximide cs
Cc1ccc(-c2nsc3c(N4CCN(C(=O)c5ccco5)CC4)ncnc23)cc1,71*,x,x,30*
O=C(CSc1nnc(C2CCCCC2)n1Cc1ccccc1)NCc1ccco1,24,21%,9%,16*
O=C(CSc1ccc(F)cc1)Nc1ccc(Br)cc1,67*,x,x,47*
Cc1ccc(S(=O)(=O)CCC(=O)OCc2nnc(-c3ccccc3)o2)cc1,x,11%,14%,x
COCCOC(=O)c1c(C)n(C)c2ccc(OC(=O)C3CC3)cc12,35,-1%,u,26
CCOc1ccc(-n2c(=O)c3c(C)c(C)sc3n(Cc3cc(=O)n4cc(Cl)ccc4n3)c2=O)cc1,x,29%[46.1 µM],6%[46.1 µM],x
Cc1cc(C)c2oc(-c3cc(NC(=O)Cc4ccccc4)ccc3Cl)nc2c1,x,-10%[46.1 µM],7%[46.1 µM],x
CCOC(=O)c1c(-c2ccc(C)cc2)csc1NC(=S)NC(=O)c1ccccc1,10,2.1µM*,1.8µM*,-1
CCCCOc1ccc(C2CC(=O)NC2=O)cc1 (centres undefined),67*,2%,24%,36*
Nc1ncc(Br)cc1N=Cc1ccccc1,27*,-20%,-1%,75*
Cc1ccc(NC(=O)CSCC(=O)N(C)CC(=O)Nc2cccc3ccccc23)cc1,x,-13%,-6%[46.1 µM],x
Cc1ccc2nc(N3CCOCC3)c(C=O)cc2c1,36,x,x,26*
COc1ccc(OC)c(NC(=O)c2ccc(NC(C)=O)cc2)c1,-10,-1%,-5%,9
Cc1ccc(NC(=O)C2OCCc3ccccc32)cc1C (centres undefined),100*,u,u,37*
CCOc1cccc(C(=O)Nc2cc(C)ccc2NC(=O)c2ccco2)c1,-5,x,x,1
Cc1ccc(NC(=O)Cn2cc(S(=O)(=O)N3CCCC3)c(S(=O)(=O)N3CCCC3)c2)cc1F,x,29%[46.1 µM],x,x
COc1ccc(C2(N3CCN(c4cccc(C)c4C)CC3)C(=O)c3ccccc3C2=O)cc1,x,14%[46.1 µM],-4%[46.1 µM],x
CCn1c(CCC(=O)N(C)CC(=O)Nc2cccc(F)c2)nc2cc(S(=O)(=O)N(C)C)ccc21,x,15%,-1%,x
COc1ccc(NC(=O)Nc2ccccc2C(N)=O)cc1OC,9,-12%[14.3 µM],3%,19
CCOc1ccc(CCNC(=O)Cn2ccc3cc(S(=O)(=O)N4CCCCCC4)ccc32)cc1,x,-15%[46.1 µM],x,x
O=C(NCc1cccs1)C(=O)c1c[nH]c2ccccc12,90,x,x,33*
O=C(O)Cc1sc(Nc2ccccc2)nc1-c1cccs1,65*,x,x,26*
O=C(CN1C(=O)S/C(=C\C=C\c2ccccc2)C1=O)Nc1cccc(O)c1,38*,-3%,u,34*
CC(C)OC(=O)c1sc2nc(-c3ccccc3)ccc2c1N,144*,u,u,66*
CCCCN1C(=O)C2(OCCCO2)c2cccc(C)c21,7,4%,13%,-3
SMILES,Shiga inhibitor,Lassa entry inh,Marburg entry inh,Cycloheximide cs
COc1ccc(CCn2c(-c3ccco3)nc3nc4ccccc4nc32)cc1,43*,-19%,u,13
CC(C(=O)Nc1ccc2c(c1)OCCO2)n1nnc(-c2ccccc2)n1 (centres undefined),1,-8%,9%,-3
Cc1csc(NC(=O)CCC(=O)N(CC(=O)NC2CCCCC2)c2ccccc2)n1,2,-15%[46.1 µM],-2%[46.1 µM],-3
Cc1ccc(NC(=O)Nc2cnc3ccccc3c2)cc1,45*,19%[46.1 µM],u,30*
O=C(NCc1ccccn1)c1ccc(N2CCCC2=O)cc1,27,u,30%,23*
N/C(=N\OC(=O)C1CCCCC1)c1ccc(Cl)cc1,46,x,x,28*
O=C(/C=C/c1cccc(Cl)c1)NCCc1ccccc1,107*,25%,-2%,65*
CC1CC(C)CN(c2ncnc3c2cnn3C)C1 (centres undefined),17,10%,-3%[46.1 µM],-3
CC(C)CON=C1C[C@@H](O)[C@@H](O)[C@@H]2[C@H]3C(=O)N(C4CCCCC4)C(=O)[C@@H]3CC[C@H]12,x,u,-14%[14.2 µM],x
Cc1oc(/N=C/c2ccccc2)c(C#N)c1C,-4,18%,1%,1
COC(=O)c1ccc(NC(=O)c2ccc(NC(=O)C3CCCO3)cc2)cc1 (centres undefined),-13,x,x,7
Cc1ccc(C(=O)c2ccccc2C(=O)O)c(O)c1,-13,12%,13%,-4
CC(=O)c1ccc(N2CCN(S(=O)(=O)c3ccc4c5c3CC(=O)N5CC(C)S4)CC2)cc1 (centres undefined),-20,x,x,2
